This note sets out measurements from publication PMC7862700, “An all-to-all approach to the identification of sequence-specific readers for epigenetic DNA modifications on cytosine”.

Common to all, as to assay: DAPPL (digital affinity profiling via proximity ligation, sequencing); 10 mM Tris-HCl pH 7.5, 50 mM NaCl, 1 mM DTT, 4% glycerol, room temperature, 30 min; GST-TFs on glutathione beads, 16-mer random dsDNA library, 0.1% formaldehyde crosslink after washing; high values mean tight binding
Holding throughout (settings): protein: recombinant; tags: N-terminal GST; dsDNA, one strand shown

Assay [1] addresses T1, SPIC (Homo sapiens, UniProt Q8N5J4 1-248).
T1 sequence: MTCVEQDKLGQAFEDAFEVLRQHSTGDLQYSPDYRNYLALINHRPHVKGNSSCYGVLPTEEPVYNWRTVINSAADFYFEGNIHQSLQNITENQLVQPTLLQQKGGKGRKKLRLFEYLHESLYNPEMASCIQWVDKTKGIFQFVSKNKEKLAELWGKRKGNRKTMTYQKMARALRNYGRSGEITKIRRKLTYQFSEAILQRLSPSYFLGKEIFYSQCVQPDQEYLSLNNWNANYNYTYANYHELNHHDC
In a few lines:
(§1)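 A tag-only sample was pooled with DNA-barcoded human transcription factors that had been expressed in yeast as GST fusions and captured on glutathione beads. The pools were incubated for 30 min at room temperature with 200 nmole of a random double-stranded 16-mer DNA library in Tris/NaCl/DTT/glycerol buffer, then washed, crosslinked with 0.1% formaldehyde, proximity-ligated (BsaI/T4 ligase, 1 h, 37 °C), PCR-amplified and sequenced on an Illumina NextSeq500. Binding signal is each hexamer's read frequency for a factor divided by its frequency for the tag-only sample.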

Assay [2] concerns the target T2, ELK1 (Homo sapiens, UniProt P19419 1-428).
T2 sequence: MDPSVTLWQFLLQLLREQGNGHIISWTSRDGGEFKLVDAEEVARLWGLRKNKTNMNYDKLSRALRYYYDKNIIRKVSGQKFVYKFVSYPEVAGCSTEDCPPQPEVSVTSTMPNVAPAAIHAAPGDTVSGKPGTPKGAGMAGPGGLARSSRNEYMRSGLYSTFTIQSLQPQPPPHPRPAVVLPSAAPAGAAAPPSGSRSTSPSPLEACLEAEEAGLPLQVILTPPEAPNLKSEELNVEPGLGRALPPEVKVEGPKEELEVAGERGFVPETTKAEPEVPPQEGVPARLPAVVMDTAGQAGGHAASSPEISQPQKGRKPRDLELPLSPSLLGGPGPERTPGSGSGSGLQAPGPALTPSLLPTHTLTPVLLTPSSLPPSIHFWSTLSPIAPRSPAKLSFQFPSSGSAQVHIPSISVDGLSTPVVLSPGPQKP
In a few lines:
as §1

Assay [3] addresses T3, GABPA (Homo sapiens, UniProt Q06546 1-454).
T3 sequence: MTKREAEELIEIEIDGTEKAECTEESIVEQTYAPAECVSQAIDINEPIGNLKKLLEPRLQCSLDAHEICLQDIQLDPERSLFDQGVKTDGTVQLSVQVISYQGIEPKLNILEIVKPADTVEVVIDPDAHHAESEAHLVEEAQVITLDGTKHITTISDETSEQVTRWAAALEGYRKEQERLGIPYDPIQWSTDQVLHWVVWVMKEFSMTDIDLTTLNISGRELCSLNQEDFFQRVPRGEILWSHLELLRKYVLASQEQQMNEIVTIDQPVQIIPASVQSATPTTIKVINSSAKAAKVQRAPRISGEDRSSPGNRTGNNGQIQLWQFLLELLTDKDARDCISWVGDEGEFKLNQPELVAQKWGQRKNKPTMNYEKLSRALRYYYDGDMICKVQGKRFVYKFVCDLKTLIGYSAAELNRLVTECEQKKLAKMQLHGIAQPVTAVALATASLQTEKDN
Put shortly: as §1

Assay [4] deals with ELF1 (Homo sapiens, UniProt P32519 1-619). In a few lines:
as §1

Assay [5] addresses T4, EHF (Homo sapiens, UniProt Q9NZC4 1-300).
T4 sequence: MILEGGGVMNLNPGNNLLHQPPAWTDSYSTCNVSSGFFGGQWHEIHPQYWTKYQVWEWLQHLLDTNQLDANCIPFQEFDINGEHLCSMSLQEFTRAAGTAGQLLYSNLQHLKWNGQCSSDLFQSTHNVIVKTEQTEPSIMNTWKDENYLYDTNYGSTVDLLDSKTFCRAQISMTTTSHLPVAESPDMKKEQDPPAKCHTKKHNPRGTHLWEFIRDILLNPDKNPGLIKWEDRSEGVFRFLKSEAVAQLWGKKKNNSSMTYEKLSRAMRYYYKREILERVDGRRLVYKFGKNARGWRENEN
Put shortly: as §1

The target in assay [6] is SPIB (Homo sapiens, UniProt Q01892 1-262). Put shortly: as §1
Chain of SPIB (Q01892 whole entry): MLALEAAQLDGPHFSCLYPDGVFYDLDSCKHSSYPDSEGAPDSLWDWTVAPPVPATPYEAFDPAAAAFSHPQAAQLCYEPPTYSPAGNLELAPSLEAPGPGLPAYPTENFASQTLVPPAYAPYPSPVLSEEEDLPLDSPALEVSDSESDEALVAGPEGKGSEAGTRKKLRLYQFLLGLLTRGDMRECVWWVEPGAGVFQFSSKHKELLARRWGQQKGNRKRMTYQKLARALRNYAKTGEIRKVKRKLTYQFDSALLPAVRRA
The target in assay [7] is T5, ELK3 (Homo sapiens, UniProt P41970 1-407).
T5 sequence: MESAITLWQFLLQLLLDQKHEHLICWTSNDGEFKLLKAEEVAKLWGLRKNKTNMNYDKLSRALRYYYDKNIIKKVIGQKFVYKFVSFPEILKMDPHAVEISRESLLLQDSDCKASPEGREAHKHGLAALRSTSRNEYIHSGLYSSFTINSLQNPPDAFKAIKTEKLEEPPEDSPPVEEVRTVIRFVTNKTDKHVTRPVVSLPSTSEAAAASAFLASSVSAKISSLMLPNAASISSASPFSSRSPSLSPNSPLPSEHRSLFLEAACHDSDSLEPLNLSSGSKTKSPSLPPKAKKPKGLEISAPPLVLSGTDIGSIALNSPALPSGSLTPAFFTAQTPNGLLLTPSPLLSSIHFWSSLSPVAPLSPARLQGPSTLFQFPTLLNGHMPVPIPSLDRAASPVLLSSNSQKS
Put shortly: as §1

The target of assay [8] is ELF4 (Homo sapiens, UniProt Q99607 1-663). In a few lines: as §1
Chain of ELF4 (Q99607 whole entry): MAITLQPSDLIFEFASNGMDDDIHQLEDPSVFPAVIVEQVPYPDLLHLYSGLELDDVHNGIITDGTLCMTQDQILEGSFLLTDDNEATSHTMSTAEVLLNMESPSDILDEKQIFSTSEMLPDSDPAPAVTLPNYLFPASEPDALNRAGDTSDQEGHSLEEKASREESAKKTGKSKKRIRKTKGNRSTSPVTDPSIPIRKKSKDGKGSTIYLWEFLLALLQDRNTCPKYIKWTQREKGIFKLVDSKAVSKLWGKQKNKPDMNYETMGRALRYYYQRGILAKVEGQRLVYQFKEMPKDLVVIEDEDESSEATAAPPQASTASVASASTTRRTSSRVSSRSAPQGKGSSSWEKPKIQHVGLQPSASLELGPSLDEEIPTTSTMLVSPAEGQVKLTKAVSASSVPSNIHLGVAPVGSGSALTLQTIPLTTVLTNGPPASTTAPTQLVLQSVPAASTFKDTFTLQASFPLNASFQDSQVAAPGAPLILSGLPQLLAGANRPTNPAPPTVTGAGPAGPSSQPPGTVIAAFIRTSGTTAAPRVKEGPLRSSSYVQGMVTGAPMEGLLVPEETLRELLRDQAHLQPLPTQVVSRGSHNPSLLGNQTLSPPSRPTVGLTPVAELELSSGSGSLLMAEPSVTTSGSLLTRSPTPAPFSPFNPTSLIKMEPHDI
The target of assay [9] is T6, ERF (Homo sapiens, UniProt P50548 1-548).
T6 sequence: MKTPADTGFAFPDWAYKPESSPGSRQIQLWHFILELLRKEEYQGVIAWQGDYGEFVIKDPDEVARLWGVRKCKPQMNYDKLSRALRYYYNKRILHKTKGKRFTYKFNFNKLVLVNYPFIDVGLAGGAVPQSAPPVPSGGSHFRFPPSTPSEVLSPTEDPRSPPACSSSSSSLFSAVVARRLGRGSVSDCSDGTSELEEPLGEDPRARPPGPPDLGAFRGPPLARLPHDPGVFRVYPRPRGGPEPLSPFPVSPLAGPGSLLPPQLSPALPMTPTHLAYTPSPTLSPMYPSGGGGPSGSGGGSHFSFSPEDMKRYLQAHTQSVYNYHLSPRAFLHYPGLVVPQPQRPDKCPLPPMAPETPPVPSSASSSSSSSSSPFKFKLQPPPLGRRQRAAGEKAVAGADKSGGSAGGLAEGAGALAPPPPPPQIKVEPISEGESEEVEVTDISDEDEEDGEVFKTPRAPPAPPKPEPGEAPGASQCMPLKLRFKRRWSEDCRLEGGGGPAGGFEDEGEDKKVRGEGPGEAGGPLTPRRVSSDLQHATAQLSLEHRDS
In a few lines:
as §1

Assay [10] has as its target T7, SPDEF (Homo sapiens, UniProt O95238 1-335).
T7 sequence: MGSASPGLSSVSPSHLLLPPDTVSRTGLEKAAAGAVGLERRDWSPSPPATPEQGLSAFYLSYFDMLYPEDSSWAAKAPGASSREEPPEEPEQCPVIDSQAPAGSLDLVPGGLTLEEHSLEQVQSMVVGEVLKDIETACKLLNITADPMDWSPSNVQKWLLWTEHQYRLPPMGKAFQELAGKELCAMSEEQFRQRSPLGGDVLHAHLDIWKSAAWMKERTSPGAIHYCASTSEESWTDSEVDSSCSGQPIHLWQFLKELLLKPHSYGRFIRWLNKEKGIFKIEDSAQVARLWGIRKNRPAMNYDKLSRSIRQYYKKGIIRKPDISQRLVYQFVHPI
In a few lines:
as §1

Assay [11] has as its target T8, ETV7 (Homo sapiens, UniProt Q9Y603 1-341).
T8 sequence: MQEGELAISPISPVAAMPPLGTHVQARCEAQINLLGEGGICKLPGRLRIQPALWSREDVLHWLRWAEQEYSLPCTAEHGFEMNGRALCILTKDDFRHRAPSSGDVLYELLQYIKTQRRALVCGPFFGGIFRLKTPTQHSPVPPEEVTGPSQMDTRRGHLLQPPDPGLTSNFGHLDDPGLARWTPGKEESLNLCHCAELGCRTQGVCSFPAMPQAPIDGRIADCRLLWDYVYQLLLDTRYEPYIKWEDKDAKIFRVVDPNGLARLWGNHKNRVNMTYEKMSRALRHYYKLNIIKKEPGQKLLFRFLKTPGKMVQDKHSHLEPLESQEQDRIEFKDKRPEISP
Put shortly: as §1

In assay [12] the target is T9, ETV3 (Homo sapiens, UniProt P41162-2 1-143).
T9 sequence: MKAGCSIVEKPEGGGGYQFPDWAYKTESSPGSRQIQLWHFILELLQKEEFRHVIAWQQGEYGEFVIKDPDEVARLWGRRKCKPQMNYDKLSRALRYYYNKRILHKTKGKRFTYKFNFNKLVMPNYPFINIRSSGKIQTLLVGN
Put shortly:
as §1

The target in assay [13] is ETV6 (Homo sapiens, UniProt P41212 1-452). Put shortly:
as §1

In assay [14] the target is T10, ELF3 (Homo sapiens, UniProt P78545 1-371).
T10 sequence: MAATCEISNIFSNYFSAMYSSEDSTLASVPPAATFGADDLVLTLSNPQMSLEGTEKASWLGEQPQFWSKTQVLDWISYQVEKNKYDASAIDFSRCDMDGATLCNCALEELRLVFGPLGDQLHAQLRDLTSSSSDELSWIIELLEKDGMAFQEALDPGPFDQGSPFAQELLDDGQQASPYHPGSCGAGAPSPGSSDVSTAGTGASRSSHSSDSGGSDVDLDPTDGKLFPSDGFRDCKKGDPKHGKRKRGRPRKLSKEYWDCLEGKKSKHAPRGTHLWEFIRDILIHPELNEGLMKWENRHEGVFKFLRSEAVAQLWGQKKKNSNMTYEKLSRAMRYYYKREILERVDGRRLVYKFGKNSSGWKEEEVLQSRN
Put shortly: as §1

Assay [15] addresses ETV1 (Homo sapiens, UniProt P50549 1-477). Put shortly: as §1

Chain of ETV6 (P41212 whole entry): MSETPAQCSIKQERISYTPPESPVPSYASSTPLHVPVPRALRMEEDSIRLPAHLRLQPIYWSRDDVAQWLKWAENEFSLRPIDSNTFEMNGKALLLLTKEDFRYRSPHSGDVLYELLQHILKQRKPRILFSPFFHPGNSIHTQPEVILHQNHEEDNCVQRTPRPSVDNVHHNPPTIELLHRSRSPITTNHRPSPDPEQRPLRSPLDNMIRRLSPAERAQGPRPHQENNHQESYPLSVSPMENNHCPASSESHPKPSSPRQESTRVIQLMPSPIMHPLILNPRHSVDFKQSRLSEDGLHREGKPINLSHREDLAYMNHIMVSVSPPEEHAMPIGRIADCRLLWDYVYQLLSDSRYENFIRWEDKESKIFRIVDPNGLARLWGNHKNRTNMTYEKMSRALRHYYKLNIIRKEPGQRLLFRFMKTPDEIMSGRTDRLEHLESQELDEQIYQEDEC
Chain of ELF1 (P32519 whole entry): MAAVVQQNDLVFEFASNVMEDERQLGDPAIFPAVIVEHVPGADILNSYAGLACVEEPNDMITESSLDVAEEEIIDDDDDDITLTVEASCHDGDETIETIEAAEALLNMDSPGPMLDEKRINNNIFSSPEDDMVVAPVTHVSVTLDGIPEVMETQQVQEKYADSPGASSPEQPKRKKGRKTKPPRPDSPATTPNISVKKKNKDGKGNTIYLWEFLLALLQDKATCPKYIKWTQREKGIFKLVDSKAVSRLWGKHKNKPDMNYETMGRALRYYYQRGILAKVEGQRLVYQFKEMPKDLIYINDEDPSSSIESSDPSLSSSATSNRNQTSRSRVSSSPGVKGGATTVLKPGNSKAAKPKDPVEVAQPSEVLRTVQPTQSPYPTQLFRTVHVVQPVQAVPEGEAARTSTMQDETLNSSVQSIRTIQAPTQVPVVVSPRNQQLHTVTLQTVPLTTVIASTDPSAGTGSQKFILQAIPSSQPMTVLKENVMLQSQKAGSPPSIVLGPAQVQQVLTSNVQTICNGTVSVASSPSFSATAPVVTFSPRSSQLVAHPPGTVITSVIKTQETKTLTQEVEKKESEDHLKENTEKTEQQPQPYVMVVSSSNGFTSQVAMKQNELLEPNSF
Chain of ETV1 (P50549 whole entry): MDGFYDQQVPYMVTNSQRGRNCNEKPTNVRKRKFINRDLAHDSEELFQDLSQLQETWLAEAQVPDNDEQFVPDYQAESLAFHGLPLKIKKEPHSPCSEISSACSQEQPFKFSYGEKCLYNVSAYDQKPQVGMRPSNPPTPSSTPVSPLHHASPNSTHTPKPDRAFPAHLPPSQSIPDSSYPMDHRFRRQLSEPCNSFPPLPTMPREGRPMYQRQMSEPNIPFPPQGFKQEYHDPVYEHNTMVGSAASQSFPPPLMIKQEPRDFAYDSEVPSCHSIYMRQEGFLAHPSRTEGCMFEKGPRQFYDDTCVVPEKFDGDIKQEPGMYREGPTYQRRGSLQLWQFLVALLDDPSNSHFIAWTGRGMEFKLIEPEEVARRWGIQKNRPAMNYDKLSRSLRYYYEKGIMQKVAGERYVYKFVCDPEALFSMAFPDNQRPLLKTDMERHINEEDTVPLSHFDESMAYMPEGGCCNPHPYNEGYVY

Turning to GTAAGC, the binding signal in assay [1] was 1.01 fold enrichment (6-mer frequency, TF over GST control).
As to TTAAGA, the binding signal in [2] was 1.05 fold enrichment (6-mer frequency, TF over GST control); in assay [3], 1.09 fold enrichment (6-mer frequency, TF over GST control); in assay [4] it was 1.05 fold enrichment (6-mer frequency, TF over GST control); in assay [5], 1.05 fold enrichment (6-mer frequency, TF over GST control); in assay [6], 1.07 fold enrichment (6-mer frequency, TF over GST control); in [7], 1.02 fold enrichment (6-mer frequency, TF over GST control). Besides, the binding signal in assay [1] was 1.12 fold enrichment (6-mer frequency, TF over GST control); in assay [8], 1.05 fold enrichment (6-mer frequency, TF over GST control); in [9] it was 1.08 fold enrichment (6-mer frequency, TF over GST control); in assay [10], 1.06 fold enrichment (6-mer frequency, TF over GST control); in assay [11] it was 1.13 fold enrichment (6-mer frequency, TF over GST control); in assay [12], 1.05 fold enrichment (6-mer frequency, TF over GST control). In [13], the binding signal was 1.05 fold enrichment (6-mer frequency, TF over GST control).
For AGATCT, the binding signal in assay [5] is 1.04 fold enrichment (6-mer frequency, TF over GST control); in [7] it was 1.07 fold enrichment (6-mer frequency, TF over GST control); in assay [1], 1.07 fold enrichment (6-mer frequency, TF over GST control); in assay [8], 1.01 fold enrichment (6-mer frequency, TF over GST control); in assay [14], 1.09 fold enrichment (6-mer frequency, TF over GST control); in assay [15] it was 1.1 fold enrichment (6-mer frequency, TF over GST control). Further, the binding signal in [9] is 1.05 fold enrichment (6-mer frequency, TF over GST control); in assay [11] it was 1.05 fold enrichment (6-mer frequency, TF over GST control).
